Measured values published in PubChem BioAssay AID1159580 (chemical genetic matrix, 2015).
Among all 5,500 compounds or so, about 2,000 (36%) were called active. About 18% were inconclusive and are not listed. Rule as the data show it: active = normalized growth mostly below about 0.91 (no sharp cut-off); inconclusive = no clear call, values can overlap the other calls; inactive = mostly above about 0.92. The list shows a part of the results.

Assay: chemical genetic growth profiling, strain panel (AID 1159580);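 also: tested at 20 µM; growth read once vehicle control cultures reached saturation at 30 °C; 1 = growth at the plate median or of vehicle wells; lower values mean less growth of the strain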
Conditions: S. cerevisiae deletion strains, growth OD

Measured: normalized growth

O=c1c(O)cccc2cc(O)c(O)c(O)c12
active: locus YJR075W, strain HOC1, active compounds read low 0.82 | locus YKL009W, strain mrt4, active compounds read low 0.345 | locus YKL068W, active compounds read low 0.928 | locus YKL085W, strain MDH1 (second series), active compounds read low 0.818 | locus YKL085W, strain MDH1, active compounds read low 0.818 | locus YKL160W, strain elf1, active compounds read low 0.853 | locus YKR001C, strain vps1, active compounds read low 0.818 | locus YKR026C, strain gcn3, active compounds read low 0.915 | locus YLL001W, strain dnm1, active compounds read low 0.699 | locus YLL026W, active compounds read low 0.841 | locus YLL041C, strain sdh2, active compounds read low 0.902 | locus YLR027C, strain aat2, active compounds read low 0.815 | locus YLR039C, strain RIC1, active compounds read low 0.481 | locus YLR058C, strain SHM2, active compounds read low 0.22 | locus YLR113W, strain HOG1, active compounds read low 0.51 | locus YLR221C, strain rsa3, active compounds read low 0.78 | locus YLR258W, strain gsy2, active compounds read low 0.83 | locus YLR262C, strain YPT6 (second series), active compounds read low 0.485 | locus YLR268W, strain sec22, active compounds read low 0.515 | locus YLR320W, strain mms22, active compounds read low 0.595 | locus YLR330W, strain CHS5, active compounds read low 0.852 | locus YLR342W, strain FKS1 (second series), active compounds read low 0.564 | locus YLR342W, strain FKS1, active compounds read low 0.764 | locus YLR357W, strain rsc2, active compounds read low 0.632 | locus YLR370C, strain arc18, active compounds read low 0.656 | locus YLR371W, strain rom2, active compounds read low 0.746 | locus YLR384C, strain iki3, active compounds read low 0.799 | locus YLR418C, strain cdc73, active compounds read low 0.458 | locus YML016C, strain PPZ1, active compounds read low 0.583 | locus YML032C, strain rad52, active compounds read low 0.522 | locus YML120C, strain ndi1, active compounds read low 0.0997 | locus YML124C, strain tub3, active compounds read low 0.839 | locus YMR058W, strain fet3, active compounds read low 0.179 | locus YMR129W, active compounds read low 0.919 | locus YMR205C, strain PFK2, active compounds read low 0.511 | locus YMR223W, strain ubp8, active compounds read low 0.838 | locus YMR231W, strain pep5, active compounds read low 0.183 | locus YMR307W, strain GAS1, active compounds read low 0.586 | locus YNL067W, strain RPL9B, active compounds read low 0.699 | locus YNL071W, strain lat1, active compounds read low 0.833 | locus YNL153C, strain GIM3, active compounds read low 0.511 | locus YNL183C, strain NPR1, active compounds read low 0.66 | locus YNL209W, strain ssb2, active compounds read low 0.398 | locus YNL233W, strain BNI4, active compounds read low 0.741 | locus YNL248C, strain rpa49, active compounds read low 0.811 | locus YNL250W, strain rad50, active compounds read low 0.76 | locus YNL271C, strain bni1, active compounds read low 0.841 | locus YNL322C, strain KRE1 (second series), active compounds read low 0.237 | locus YNR049C, strain mso1, active compounds read low 0.898 | locus YNR052C, strain pop2, active compounds read low 0.185 | locus YOL006C, strain TOP1, active compounds read low 0.423 | locus YOL147C, strain pex11, active compounds read low 0.689 | locus YOR001W, strain rrp6, active compounds read low 0.686 | locus YOR061W, strain CKA2, active compounds read low 0.734 | locus YOR069W, strain VPS5, active compounds read low 0.775 | locus YOR070C, strain gyp1, active compounds read low 0.901 | locus YOR080W, strain dia2, active compounds read low 0.553 | locus YOR083W, strain WHI5, active compounds read low 0.737 | locus YOR106W, strain vam3, active compounds read low 0.367 | locus YOR144C, strain elg1, active compounds read low 0.545 | locus YOR184W, strain ser1, active compounds read low 0.636 | locus YOR231W, strain MKK1, active compounds read low 0.665 | locus YOR265W, strain rbl2, active compounds read low 0.871 | locus YOR270C, strain vph1, active compounds read low 0.16 | locus YOR290C, strain snf2, active compounds read low 0.105 | locus YPL051W, strain arl3, active compounds read low 0.525 | locus YPL078C, strain atp4, active compounds read low 0.284 | locus YPL106C, strain sse1, active compounds read low 0.747 | locus YPL240C, strain hsp82, active compounds read low 0.864 | locus YPL241C, strain CIN2, active compounds read low 0.841 | locus YPL256C, strain CLN2, active compounds read low 0.601 | locus YPR141C, strain kar3, active compounds read low 0.607 | locus YPR163C, strain tif3, active compounds read low 0.884 | locus YPR167C, strain met16, active compounds read low 0.871 | strain wtn01, active compounds read low 0.761
inactive: locus YKR091W, strain srl3, active compounds read low 0.939 | locus YLR102C, strain apc9, active compounds read low 1.02 | locus YMR078C, strain ctf18, active compounds read low 0.971 | locus YMR125W, strain sto1, active compounds read low 0.955 | locus YNL298W, strain CLA4, active compounds read low 0.969 | locus YNL307C, strain MCK1, active compounds read low 0.959 | locus YOL012C, strain htz1 0.272 | locus YOR136W, strain idh2, active compounds read low 0.925 | locus YOR316C, strain cot1, active compounds read low 1 | locus YPR119W, strain clb2, active compounds read low 1.01
